Test results published in PubChem BioAssay (EPA / NIEHS).
Values joined by “and” are separate entries in the source; they are usually repeats but may differ in a detail not shown here. Equal values may be shown once. Some compounds were tested as several samples or in several runs, with calls that do not always agree. Active and inactive are the calls of the source. Rule for the calls: active = hit-call score of the fitted dose curve at least 0.9, where 1 is the maximum; inactive = score below 0.9.

Each molecule was assayed on Plasminogen activator inhibitor-1 (PAI1), SERPINE1 (gene 5054) (assay: BSK_hDFCGF_PAI1: BioMAP Diversity Plus: hDFCGF Assay for Plasminogen activator inhibitor-1 (PAI1) Biomarker Activity (AID 2283066)). Conditions: primary human foreskin fibroblasts; actives raise or lower the signal.
Procedure: BSK_hDFCGF is a cell-based, multiplexed-readout assay that uses foreskin fibroblast, a human skin primary cell, with measurements taken at 24 hours after chemical dosing in a 96-well plate.BSK_hDFCGF_PAI1 is an assay component measured in the BSK_hDFCGF assay. It measures PAI-1 antibody related to regulation of gene expression using ELISA technology.Data from the assay component BSK_hDFCGF_PAI1 was analyzed into 1 assay endpoint. This assay endpoint, BSK_hDFCGF_PAI1, was analyzed with bidirectional fitting relative to DMSO as the negative control and baseline of activity. Using a type of binding reporter, gain or loss-of-signal activity can be used to understand changes in the signaling as they relate to the gene SERPINE1. Furthermore, this assay endpoint can be referred to as a primary readout, because this assay has produced multiple assay endpoints where this one serves a signaling function. To generalize the intended target to other relatable targets, this assay endpoint is annotated to the cytokine intended target family, where the subfamily is plasmogen activator inhibitor.
The levels of cell surface (or secreted, indicated by the prefix "s") biomarker endpoints were measured by ELISA. Overt cytotoxicity to cells in confluent adherent cultures (all systems other than the BT system) was assessed by measuring total protein levels using sulforhodamine B (SRB) staining in parallel cultures at the time of biomarker measurements, indicated as SRB endpoints. For proliferation assays for adherent cell types, individual cell types are cultured at sub-confluence and relative cell numbers quantified by SRB staining at time points optimized for each system (48 h: 3C and CASM3C systems; 72 h: BT and HDF3CGF systems; 96 h: SAg system). SRB was performed by staining cells with 0.1% SRB after fixation with 10% TCA and reading wells at 560 nm.Viability and proliferation of PBMC (T cells) was quantified by Alamar Blue reduction for the SAg and BT systems. For PBMC viability (referred to as PBMC Cytotoxicity within the assay endpoint names), cells were plated (75,000/well in a 96-well plate) and then chemical samples added for 1 h before addition of activators, SEB and TSST-1 (20 ng/mL final concentration each). Cells were incubated for 90 h. Then, Alamar Blue (20 uL/well) (Invitrogen, Cat DAL1100) was added for 6 h, and the plates were read with a fluorescence microplate reader at 546/580 nm (excitation/emission). For PBMC proliferation, cells were plated and activated as above but incubated for only 16 h prior to addition of Alamar Blue. Plates were read after 6 h.

Q: Which outcome does the source give for CCCCN(CCO)CCO here?
A: Its outcome is “inactive”.

Q: How did the outcome turn out when O=C(O)C(F)(F)OC(F)(F)C(F)(F)OC(F)(F)C(F)(F)C(F)(F)C(F)(F)F was run?
A: Its outcome is “inactive”.

Q: For CC(C)(C)c1cccc(O)c1, which outcome is on record?
A: Its outcome is “inactive”.

Q: COc1ccccc1NC(=O)CC(C)=O was tested. Which outcome did it give?
A: Its outcome is “inactive”.

Q: Which AC50 does the source give for CC(=O)OC(C)(C)C1CC=C(C)CC1 (stereo not given) here?
A: The AC50 was 23.6 µM (active).

Q: Which AC50 does the source give for CC/C(=C(\c1ccccc1)c1ccc(OCCN(C)C)cc1)c1ccccc1 here?
A: The AC50 was 7.69 µM (active) and 7.18 µM (active).

Q: For COC(=O)c1ccc(C(=O)OC)cc1, which outcome is on record?
A: The outcome was “inactive”.

Q: With CCCCCCCC1CCCC1=O (stereo not given) as the molecule, how does the outcome read?
A: The outcome was “inactive”.

Q: How did the outcome turn out when OCCN1CCOCC1 was run?
A: The outcome was “inactive”.

Q: Which outcome does the source give for CC(=O)c1ccc(C)cc1 here?
A: Its outcome is “inactive”.

Q: Which outcome does the source give for C#C[C@]1(O)CC[C@H]2[C@@H]3CCc4cc(O)ccc4[C@H]3CC[C@@]21C here?
A: The outcome was “inactive”.

Q: Which AC50 does the source give for CCCCCCCCCC(=O)OCC here?
A: The AC50 was 31.4 µM (active).

Q: CC(C)CCCC(C)(C)O was tested. Which outcome did it give?
A: The outcome was “inactive”.

Q: With CCC(=O)OCC=Cc1ccccc1 as the molecule, how does the outcome read?
A: Its outcome is “inactive”.

Q: With C[C@]12CC[C@@H]3c4ccc(O)cc4CC[C@H]3[C@@H]1CC[C@@H]2O as the molecule, how does the outcome read?
A: The outcome was “inactive”.

Q: How did the outcome turn out when C=C(F)C(=O)OC(C(F)(F)F)C(F)(F)F was run?
A: Its outcome is “inactive”.

Q: How did the outcome turn out when C=C(C)C(=O)OCCC(F)(F)C(F)(F)C(F)(F)C(F)(F)C(F)(F)C(F)(F)C(F)(F)C(F)(F)F was run?
A: The outcome was “inactive”.

Q: How did the outcome turn out when Nc1ccc(N)c([N+](=O)[O-])c1 was run?
A: Its outcome is “inactive”.

Q: OCC(F)(OC(F)(F)C(F)(OC(F)(F)C(F)(F)C(F)(F)F)C(F)(F)F)C(F)(F)F (stereo not given) was tested. Which AC50 did it give?
A: The AC50 was 6.18 µM (active).

Q: What about the outcome of the same molecule?
A: The outcome was “inactive”.

Q: How did the outcome turn out when CC1=CC(C)C(C=O)C(C)C1 (stereo not given) (tested in a mixture with another compound) was run?
A: The outcome was “inactive”.

Q: For c1ccc(Sc2ccccc2)cc1, which AC50 is on record?
A: Its AC50 is 20 µM (active).

Q: How did the outcome turn out when CCn1cc(C(=O)O)c(=O)c2ccc(C)nc21 was run?
A: The outcome was “inactive”.

Q: CCOC(=O)CCCCCCCCC(=O)OCC was tested. Which outcome did it give?
A: Its outcome is “inactive”.

Q: CCCO[Si](OCCC)(OCCC)OCCC was tested. Which outcome did it give?
A: Its outcome is “inactive”.

Q: Which outcome does the source give for CCCCOCCOCCO here?
A: Its outcome is “inactive”.

Q: Which AC50 does the source give for C=C1CC/C=C(\C)CC[C@@H]2[C@@H]1CC2(C)C here?
A: Its AC50 is 31.2 µM (active).

Q: Which AC50 does the source give for CC=CC(=O)C1=C(C)C=CCC1(C)C here?
A: The AC50 was 0.016 µM (active).

Q: CC(=O)OCC=C(C)CCC=C(C)CCC=C(C)C was tested. Which AC50 did it give?
A: The AC50 was 25.8 µM (active).

Q: For CCOC(=O)C=Cc1ccccc1, which outcome is on record?
A: Its outcome is “inactive”.

Q: CC(=O)CCC=C(C)CCC=C(C)C was tested. Which outcome did it give?
A: The outcome was “inactive”.

Q: c1ccc(OCCOc2ccccc2)cc1 was tested. Which outcome did it give?
A: Its outcome is “inactive”.

Q: With c1ccc2c(c1)-c1ccc3ccc4cccc5cc-2c1c3c45 as the molecule, how does the outcome read?
A: Its outcome is “inactive”.

Q: For O=S(=O)(O)C(F)(F)C(F)(F)OC(F)(F)C(F)(F)F, which outcome is on record?
A: The outcome was “inactive”.

Q: NC(=O)c1c(Cl)cccc1Cl was tested. Which outcome did it give?
A: Its outcome is “inactive”.

Q: With O=C(c1ccc(OCCN2CCCCC2)cc1)c1c(-c2ccc(O)cc2)sc2cc(O)ccc12 as the molecule, how does the AC50 read?
A: The AC50 was 15.6 µM (active).

Q: How did the outcome turn out when CC(C)(CO)CO was run?
A: Its outcome is “inactive”.

Q: How did the outcome turn out when O=C1OC2(c3ccc(O)cc3Oc3cc(O)ccc32)c2ccccc21 was run?
A: The outcome was “inactive”.

Q: O=C(O)C(F)(F)C(F)(F)C(F)(F)C(F)(F)C(F)(F)C(F)(F)C(F)(F)C(F)F was tested. Which outcome did it give?
A: Its outcome is “inactive”.

Q: For C=C(C)C(N)=O, which outcome is on record?
A: Its outcome is “inactive”.
